Values without a mark were called inactive.
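Further: High-content confocal imaging of branched-DNA amplified FISH in 384-well plates, Hoechst-defined nuclei, score is well value minus plate DMSO median over DMSO robust SD, four wells per compound.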

In this assay the test system is HeLa. Put plainly: MALAT1 nuclear FISH intensity, robust Z-score vs DMSO; higher = more nuclear MALAT1 lncRNA, active = -3 or less. Conditions: 10 µM; 6 h.
For the compound `CC1=C(/C=C/C(C)=C/C=C/C(C)=C/C(=O)O)C(C)(C)CCC1` [All trans retinoic acid], the “MALAT1 nuclear FISH intensity” value was -1.81. With `CCCCCCCCCCCCC/C=C/[C@@H](O)[C@H](CO)N(C)C` [N,N-Dimethylsphingosine], the “MALAT1 nuclear FISH intensity” value is -0.409. `CC1(C)C[C@@H]1C(=O)N/C(=C\CCCCSC[C@H](N)C(=O)O)C(=O)O`: the “MALAT1 nuclear FISH intensity” value is -0.961. For `Cc1cn(-c2cc(NC(=O)c3ccc(C)c(Nc4nccc(-c5cccnc5)n4)c3)cc(C(F)(F)F)c2)cn1` [Nilotinib], the “MALAT1 nuclear FISH intensity” value was -0.228. As to `CCCc1nc(C)c2c(=O)nc(-c3cc(S(=O)(=O)N4CCN(CC)CC4)ccc3OCC)[nH]n12` [Vardenafil], the “MALAT1 nuclear FISH intensity” value is -1.12. As for `C=C(C)[C@@H]1CC[C@]2(C(=O)O)CC[C@]3(C)[C@H](CC[C@@H]4[C@@]5(C)CC[C@H](O)C(C)(C)[C@@H]5CC[C@]43C)[C@@H]12` [Betulinic acid], the “MALAT1 nuclear FISH intensity” value was -0.261. As to `Cc1ccc2c(c1)C(=O)C1(O)CCN(c3ccccc3)C1=N2` (centres undefined) [Blebbistatin], the “MALAT1 nuclear FISH intensity” value was -1.33. For the compound `CC[C@H]1OC(=O)[C@H](C)[C@@H](O[C@H]2C[C@@](C)(OC)[C@@H](O)[C@H](C)O2)[C@H](C)[C@@H](O[C@@H]2O[C@H](C)C[C@H](N(C)C)[C@H]2O)[C@](C)(O)C[C@@H](C)C(=O)[C@H](C)[C@@H](O)[C@]1(C)O` [Erythromycin], the “MALAT1 nuclear FISH intensity” value is 0.88.

On to `CCC(c1ccc(OCCN(CC)CC)cc1)C(CC)c1ccc(OCCN(CC)CC)cc1` (centres undefined) [Coralgil], for which the “MALAT1 nuclear FISH intensity” value was 1.78.

For the origin of these results see the supplement of paper PMC9844399.
